Bioassay records from PubChem.
DT40 TDP1 no CPT = qHTS for Inhibitors of human tyrosyl-DNA phosphodiesterase 1 (TDP1): qHTS in cells in absence of CPT; DT40 Tdp1-/- hTDP1 cells, no CPT, ATP luminescence, 48 h; Potency, µM (highest dose often 46.2 µM), for the others: at the highest dose activity change, negative = growth inhibition, actives largely listed as inhibitors; 420,000 tested, 15% active; note: potency is the fitted concentration of half-maximal effect; nearly all actives have a fitted effect of over 55% in size
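A cellular qHTS used chicken DT40 cells lacking endogenous Tdp1 but carrying stably transfected human TDP1. Compounds were applied without camptothecin, and cell growth kinetics were judged by ATP-dependent luminescence after ≥48 hr.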
uPA generation = cell surface uPA generation inhibition; Potency, µM (top dose mostly 38.3 µM), for inactives: at the highest dose activity change, negative = inhibition, usual class: inhibitors; AID 540303; 330,000 tested, 0.31% active; cell surface uPA generation assay, qHTS; active = well fitted inhibition curve with a large enough effect; inconclusive = small, poorly fitted or top-dose-only effect; inactive = no such curve, though single readings can be large or run the other way; tested in mouse RAW 264.7 cells; note: potency is the fitted concentration of half-maximal effect; nearly all actives have a fitted effect of over 55% in size
DT40 TDP1 CPT = DT40-hTDP1 cell growth loss with CPT; AID 686979; Potency, µM (highest dose often 46.2 µM), inactives show at the highest dose activity change, negative = growth inhibition, usual class: inhibitors; 420,000 tested, 12% active; chicken DT40 Tdp1-/-;hTDP1 cells + 20 nM CPT, ATP luminescence, 48 h; note: potency is the fitted concentration of half-maximal effect; nearly all actives have a fitted effect of over 55% in size
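Chicken DT40 Tdp1-/- cells complemented with human TDP1, 400 cells/well, exposed to compounds plus 20 nM camptothecin for at least 48 h at 37 C; viability read as ATP content by CellTiter-Glo luminescence.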
HT1080NT lethal = kills 2HG-producing HT-1080-NT fibrosarcoma cells; Potency, µM (series often up to 46.1 µM), for inactives: top-dose activity, negative = less viability, most hits filed as cytotoxic; HT-1080-NT fibrosarcoma viability, CellTiter-Glo ATP luminescence, 48 h; 360,000 tested, 1.6% active; AID 686970;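 note: NT is the 2HG producing partner of a matched IDH1 knockdown line; potency is the fitted concentration of half-maximal effect; 0% = DMSO-treated cells and -100% = media-only wells without cells; nearly all actives have a fitted effect of over 55% in size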
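Compounds were tested in concentration-response format on HT-1080-NT cells for 48 hours at 37 degrees C. Cell viability came from CellTiter-Glo luminescence; curves were classified by r2, response magnitude and activity.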
HT1080 IDH1KD tx = kills HT-1080 cells with IDH1 knockdown; HT-1080 IDH1 knockdown viability, ATP luminescence, 48 h; Potency, µM (highest dose often 46.1 µM), for the others: at the highest dose activity, negative = toxicity, usual class: cytotoxic; 360,000 tested, 2% active; AID 686971;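 note: potency is the fitted concentration of half-maximal effect; 0% = DMSO wells and -100% = cell-free medium wells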
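After a 2 h attachment period, IDH1KD HT-1080 cells took pin-transferred compound for 48 h at 37 °C; ATP-based luminescence after 10 min room-temperature reagent incubation reported viability.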
IL1B secr inh = inflammasome signaling inhibition, IL-1 beta readout. THP-1 LPS/ATP IL-1B secretion, AlphaLISA, 16 h; hits give low values. activity change, % at 57.5 µM. 360,000 tested, 4.7% active. AID 743279; in the data active = activity change below about -50%; inconclusive = mostly about -30% to -49%
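Secreted IL-1B measured by AlphaLISA bead assay after 16 h compound exposure of THP-1 cells; compounds (final up to 57.5 uM) added 1 h before LPS (250 ng/mL) and ATP (1.25 mM) stimulation; lower signal means less secretion.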
Active calls of the source: *; i = inactive; ? = inconclusive; . = no result shown; ! = a repeat was not active. Sampled rows, rich in hits. Any-hit rate of the full collection: about 19%. Unless noted, calls come from the whole dose curve; as a rule, active = well fitted curve in the direction sought with a large enough effect; inconclusive = small, poorly fitted or top-dose-only effect, or another doubt; inactive = no such curve, though single readings can be large; an effect the other way counts as inactive or inconclusive. Unless noted, % is set by controls: 0 for no effect and ±100 for the full control effect.

SMILES	DT40 TDP1 no CPT	uPA generation	DT40 TDP1 CPT	HT1080NT lethal	HT1080 IDH1KD tx	IL1B secr inh
O=C(CN1C(=O)NC2(CCCCC2)C1=O)Nc1ccc2[nH]c(=O)[nH]c2c1	-11%	-1%	-2%	-3%	9%	-3
CCOC(=O)c1ccccc1NC(=O)N1CCc2c(sc(C)c2CC)C1c1ccccc1 (stereo not drawn)	16µM*	.	?	.	.	.
Cc1cc(=O)[nH]c2nc3ccccc3n12	-5%	.	-10%	7%	6%	-2
CCOC(=O)c1sc2nc(C)nc(NCc3ccccc3)c2c1C	21µM*	9%	10µM*	-7%	-8%	-26
CCSc1nc(-c2ccccc2OC)nc2c1Cc1c(CO)cnc(C)c1O2	8.2µM*	.	8.2µM*	.	.	.
O=C(N/N=C\c1cccnc1)c1ccccc1O	-5%	-1%	9%	19%	22%	-17
O=c1[nH]cnc2c1ncn2C1OC(CO)CC1F (stereo not drawn)	1.8µM*	.	0.46µM*	17%	0%	28
Cc1ccccc1CN1c2ccccc2-c2nc(SCC(N)=O)ncc2S1(=O)=O	-24%	.	-22%	.	.	.
O=C(Cc1cccc(NC(=O)C2CCCN(C(=O)C3CCCCC3)C2)c1)Nc1cccc(C(=O)N2CCCC2)c1 (stereo not drawn)	-15%	20%	-27%	0%	2%	0
C[C@H]1C(c2ccc(F)cc2)=NN(c2ccccc2)[C@@H]1CO	-2%	-1%	18µM*	-5%	-2%	0
CCn1c(NCc2ccccn2)nc2c1c(=O)n(C)c(=O)n2C	-14%	.	1%	-6%	8%	-3
COC(=O)C[C@@H]1OC[C@H](CO)N1S(=O)(=O)c1ccc(C)cc1	-2%	.	5%	14%	-1%	10
Cc1cccc(C)c1NC(=O)c1ccc(OCc2c(C)noc2C)cc1	16µM*	?	?	-3%	-16%	-9
CCCCCCSc1ccc(-c2nc3cnccn3c2NCCCC)cc1	21µM*	-1%	?	4%	1%	0
Cn1c(=O)n(CC(=O)OCc2ccccc2)c(=O)c2c1nc1n2CCCN1C1CCCCC1	23µM*	4%	?	1%	-3%	4
O=C(C1CCC(CNS(=O)(=O)c2ccc(Br)s2)CC1)N1CCN(c2ccc(F)cc2)CC1 (stereo not drawn)	4.1µM*	.	?	.	.	.
CCCCN(CCCC)C(=O)/C=C/c1cccc([N+](=O)[O-])c1	16µM*	3%	?	5%	0%	?
c1ccc2sc(NC3=NCN(C4CCCCC4)CN3)nc2c1	?	.	?	3%	-5%	12
COc1ccc(N(CC(=O)NCCc2ccccc2)S(=O)(=O)c2ccc(OC)c(OC)c2)cc1	-28%	.	-15%	.	.	.
COc1ccc(CC(=O)NCCc2csc(-c3ccc(Cl)cc3)n2)cc1	16µM*	.	18µM*	.	.	.
CCNC(=O)C1CCCN(C(=O)c2cccc(C(F)(F)F)c2)CC1 (stereo not drawn)	-17%	.	-14%	19%	2%	42
Cc1cc(=O)oc2cc(Oc3ncccc3[N+](=O)[O-])ccc12	-9%	.	23%	9%	9%	3
O=C(CC[C@H]1O[C@@H](n2ccc(=O)[nH]c2=O)[C@H](O)[C@@H]1O)N[C@H](Cc1ccccc1)C(=O)NCC1CCCO1 (stereo partly drawn)	8%	.	-6%	0%	12%	0
CC(=O)N1c2ccc(S(=O)(=O)N3CCC(C(=O)N4CCN(c5ccc(Cl)cc5)CC4)CC3)cc2CC1C (stereo not drawn)	5.2µM*	-29%	16µM*	-4%	-17%	?
Cc1cc(C)cc(-n2c(SCC(N)=O)nc3c(oc4ccccc43)c2=O)c1	15µM*	.	?	.	.	.
SMILES	DT40 TDP1 no CPT	uPA generation	DT40 TDP1 CPT	HT1080NT lethal	HT1080 IDH1KD tx	IL1B secr inh
CC(C)c1ccc(NC(=O)CSC2=Nc3ccccc3C3=NC(CC(=O)NCc4ccc(F)cc4)C(=O)N23)cc1 (stereo not drawn)	-11%	.	1%	.	.	.
O=C(CC1C(=O)NCCN1Cc1ccccc1)NCCCOc1cccnc1 (stereo not drawn)	-16%	-2%	-16%	13%	27%	7
Cc1c(C(=O)NCC2COCCO2)cnn1-c1nccc(-c2cccs2)n1 (stereo not drawn)	-26%	.	-22%	.	.	.
CN(C)c1ccc(/C=C/c2ccnc3ccccc23)c(N)c1	0.63µM*	.	0.63µM*	.	.	.
CCOC(=O)c1ccc(Nc2cc(-c3ccccc3)nc(C)n2)cc1	?	.	-29%	.	.	.
Cc1ccc(-c2cc(C(=O)N3CC(C)CC(C)C3)c3ccccc3n2)o1 (stereo not drawn)	18µM*	-4%	?	-12%	?	?
CCCNC(=O)C(Cc1ccccc1)NC(=O)c1ccc(-c2ccccc2)cc1 (stereo not drawn)	?	2%	-20%	21%	-5%	8
O=c1[nH]c(-c2ccc3c(c2)OCO3)nc2c1sc(=S)n2-c1ccccc1	?	3%	8%	1%	0%	59
Cc1cc(C)n(CC(O)Cn2c3ccc(Br)cc3c3cc(Br)ccc32)c(=O)n1 (stereo not drawn)	?	-4%	-25%	?	?	-68*
COCCN(C(=O)CCCC(=O)Nc1ccccn1)C(C(=O)NC1CCCCC1)c1ccc(C)cc1 (stereo not drawn)	?	11%	-22%	0%	-3%	-10
Cc1nn(Cc2ccccc2)c(C)c1NC(=O)c1noc2c1CCc1ccccc1-2	?	-5%	?	1%	-16%	-2
CCOC(=O)C1=C(C)NC(C)=C(C(=O)OC)C1c1cccc([N+](=O)[O-])c1 (stereo not drawn)	15µM*!	2%	12µM*!	-20%	-20%	-1
COc1ccc(OC)c(NC(=O)c2cccc(NC(=O)c3ccco3)c2)c1	?	.	?	?	25%	-15
O=C(/C=C/c1cccs1)Nc1cccc(NC(=O)/C=C/c2cccs2)n1	8.2µM*	-7%	12µM*	-10%	-25%	-4
COc1ccc(C2c3c(ncn(CCN4CCOCC4)c3=N)Oc3ccc4ccccc4c32)cc1 (stereo not drawn)	18µM*	-3%	?	-12%	-13%	?
CCOC(=O)c1cc(S(=O)(=O)Nc2ccc(OC(F)(F)F)cc2)[nH]n1	-15%	.	-29%	.	.	.
C#CCNC(=O)C[C@@H]1C[C@@]2(C(=O)OCC)CCCC=C2N(CCC2=CCCCC2)C1=O	15µM*	.	13µM*	4%	-5%	28
CCOC(=O)[C@H]1[C@H]2COc3ccc(Br)cc3[C@H]2N2C(=O)CN(Cc3ccc(Cl)cc3)C(=O)[C@@]12C	23µM*	-20%	?	-7%	-8%	-52*
